Source: PubChem BioAssay (NCI)
“And” between values parts separate entries of the source, which are not always exact repeats. Equal entries are not always repeated. This is part of a sample that, as a whole, favours compounds with a hit. Of some 79,000 tested, about 15% had one in any assay. More than one record can exist for a structure, and the calls need not agree. The source made the active and inactive calls. Cut-off read from the data, not from the text of the source: active = growth inhibition above about 70%; inactive = the rest.

Assay: NCI Yeast Anticancer Drug Screen. Data for the mlh1 rad18 strain (AID 175)
Settings: S. cerevisiae mlh1 rad18 strain growth inhibition; at 50.0 µM (retest, dose inferred, filed as 5.0); stronger effect = higher value
How it was run: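 Test agents were incubated with a yeast strain of defined genotype (DNA damage repair defect). Inhibition of growth was derived by comparison with vehicle-exposed cultures.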

SMILES | growth inhibition
O=C(Oc1ccc2c(c1)CN(Cc1ccccc1)CO2)c1ccccc1 | 49% (inactive)
CN(C)[C@@H]1C(=O)C(C(N)=O)=C(O)[C@@]2(O)C(=O)C3=C(O)c4c(O)cccc4C[C@H]3C[C@@H]12 | 99% (active)
O=[N+]([O-])c1ccc2c(c1)/C(=N/N=C1c3ccccc3Cc3ccccc31)c1cc([N+](=O)[O-])cc([N+](=O)[O-])c1-2 | 96% (active)
Cc1nc2c(Br)cc(Br)cc2c(=O)n1-c1ccccc1NC1OCC(O)C(O)C1O (stereo not given) | 93% (active) and 74% (active)
Cc1cc(N(CCOS(C)(=O)=O)CCOS(C)(=O)=O)ccc1C=Nc1ccc(-c2nc(Cc3ccccc3)sc2C)cc1 | 97% (active) and 43% (inactive)

Same assay, conditions: S. cerevisiae mlh1 rad18 strain growth inhibition; at 50.0 µM; stronger effect = higher value

SMILES | growth inhibition
O=C1/C(=C/c2ccccc2)CCCC1CN1CCCCC1 (stereo not given) | 74.7% (active)
C#CCN(Cc1ccc2nc(N)[nH]c(=O)c2c1)c1ccc(C(=O)NC(CCC(=O)O)C(=O)O)cc1 (stereo not given) | 35% (inactive) and 20.6% (inactive)
CCOC1(c2cccc([N+](=O)[O-])c2)c2ccccc2Oc2ccccc21 | 62% (inactive)
O=C(O)CNC(=S)Nc1ccccc1 | 3.45% (inactive) and 54.6% (inactive)
C[Si](C)(C)/C=C/CCNC(C#N)c1ccccc1 (stereo not given) | 90.3% (active)
CCCCCCCCCCCCCCCCOP(=O)(O)OCC(N)C(=O)O (stereo not given) | 98.2% (active)
CC1=C(C(=O)NCc2ccccc2)C(c2ccccc2)C(C(=O)NCc2ccccc2)=C(C)N1 | 93.1% (active)
O=[N+]([O-])c1cc(S(=O)(=O)Nc2ccccc2)ccc1Nc1ccccc1 | 77.7% (active)
COc1cc2ccnc(-c3c4ccccc4c(N)c4c(OC)c(OC)ccc34)c2cc1OC | 72.7% (active)
CCOC(=O)C(Br)C(Br)c1ccccc1Cl (stereo not given) | 99.5% (active)
CCOC(=O)C1=C(C)NC(C)=C(C(=O)OCCNC(=O)c2ccc(N=[N+]=[N-])cc2)C1c1ccccc1C(F)(F)F (stereo not given) | 32.5% (inactive)
Cc1cc(C)c(NC(=S)NC(=O)c2ccccc2)cc1C | 8.65% (inactive)
CNCCCNc1c2ccccc2nc2cccc([N+](=O)[O-])c12 | 85.3% (active)
COc1c(O)c(C=O)c(Br)c(C=O)c1O | 99% (active)
Cc1c(C)c(C)c(CSC(=N)N)c(C)c1C | 92.3% (active)
O=C(CSC(=S)N1CCCCC1)Nc1nc2c(s1)CCCC2 | 78.6% (active)
CNC(=O)OCc1c(COC(=O)NC)c(-c2ccc(Cl)cc2)n2c1CCC2 | 74.3% (active)
CC(=O)OC1CC2C(C)(C)C(=O)C=C[C@]2(C)C2CCC3(C)C(=CCC3[C@H](CO)C[C@H](O)C(=O)C(C)(C)O)[C@]12C (stereo not given in full) | 26.1% (inactive)

SMILES | growth inhibition
CCCCCCOC(=O)NCCOC(=O)Nc1ccccc1 | 17.7% (inactive)
CCc1c(Cl)c(C)cc(O)c1Cl | 89.5% (active)
Cc1nc(Nc2ccccc2[N+](=O)[O-])sc1C(=O)CC(=O)C(=O)Nc1c(C(C)C)cccc1C(C)C | -5.1% (inactive)
O=[N+]([O-])c1cccc2nc3ccccc3c(NCCCn3ccnc3[N+](=O)[O-])c12 | 79.2% (active)
CCCCCCC(O)CNCc1ccnc2ccc(OC)cc12 (stereo not given) | 52.2% (inactive)
Cc1c2cccc(Sc3ccccc3)c2c2c3c(cccc13)[S+](c1ccccc1)C2 (stereo not given) | 93.3% (active)
C=C1CCC(O)C/C1=C/C=C1\CCCC2(C)C1CCC2C(C)CCCC(C)C (stereo not given) | 82.9% (active)
NC1=NNC2(C(N)=N1)c1ccccc1-c1ccccc12 | 79.3% (active)
COC(=O)NC1C(C)OC(OC2C/C=C(/C)C3C=CC4C(OC5CC(OC6CC(O)C(OC7CC(O)C(OC)C(C)O7)C(C)O6)C(O)C(C)O5)C(C)CC(C)C4C3(C)/C(O)=C3\C(=O)OC4(CC(C)C(CO)=CC4/C=C\2C)C3=O)CC1(C)[N+](=O)[O-] (stereo not given) | 10.6% (inactive)
O=C1CSC(c2cccc(Cl)c2)N1c1ccc(-c2ccc(-n3c(-c4ccccc4)nc4ccccc4c3=O)cc2)cc1 (stereo not given) | 85.1% (active)
COc1ccc(N=CN(C)C)c(C)c1 | 48.4% (inactive)
Cc1cc(S(=O)(=O)Nc2nnc3cnc4ccccc4n23)c(S)cc1Cl | 15.2% (inactive)
O=C(Oc1ccc2c(c1)CN(Cc1ccccc1)CO2)c1ccccc1 | 83% (active)
CN(C)[C@@H]1C(=O)C(C(N)=O)=C(O)[C@@]2(O)C(=O)C3=C(O)c4c(O)cccc4C[C@H]3C[C@@H]12 | 89.8% (active)
O=[N+]([O-])c1ccc2c(c1)/C(=N/N=C1c3ccccc3Cc3ccccc31)c1cc([N+](=O)[O-])cc([N+](=O)[O-])c1-2 | 82.5% (active)
Cc1nc2c(Br)cc(Br)cc2c(=O)n1-c1ccccc1NC1OCC(O)C(O)C1O (stereo not given) | 95.2% (active) and 82.2% (active)
Cc1cc(N(CCOS(C)(=O)=O)CCOS(C)(=O)=O)ccc1C=Nc1ccc(-c2nc(Cc3ccccc3)sc2C)cc1 | 77% (active)
